Measurements taken from the supplement of paper PMC10849652.
About 7,900 targets were measured; listed, in parts, are those with a hit and a random draw of the rest. About 0.6% of all pairs of compound and target were hits.

What was measured:
Assay in all cases: log2 fold change, soluble protein after heating vs DMSO (PISA); higher = thermal stabilisation; K562 cells, 10 uM, 30 min; active = over 0.2 and 3.5 SD of the protein, either way, in both replicates (recomputed)
[1] = compound: COC1=CC=C(C=C1)CN2C=CC3=C2C=C(C=C3)C(=O)NO
Outline: (§1)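 Soluble protein was defined as the supernatant after 21,000xg for 90 min. It came from K562 cells at 2×10^6 cells/mL given 10 μM compound for 30 min, heated in aliquots for 3 min across 48°C-58°C, pooled, and extracted in PBS with 0.5% NP-40 at 4°C, and was quantified by TMTpro 16plex LC-MS/MS with equalised channel sums. Thermal stability against control samples, from duplicates, is reported as log2 fold change.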

filanesib = compound: CON(C)C(=O)N1N=C(c2cc(F)ccc2F)S[C@@]1(CCCN)c1ccccc1 [filanesib]
Outline: as §1

zotarolimus = compound: CO[C@H]1C[C@@H]2CC[C@@H](C)[C@@](O)(O2)C(=O)C(=O)N2CCCC[C@H]2C(=O)O[C@H]([C@H](C)C[C@@H]2CC[C@H](n3cnnn3)[C@H](OC)C2)CC(=O)[C@H](C)/C=C(\C)[C@@H](O)[C@@H](OC)C(=O)[C@H](C)C[C@H](C)/C=C/C=C/C=C/1C [zotarolimus]
Outline: as §1

idasanutlin = compound: COc1cc(C(=O)O)ccc1NC(=O)[C@@H]1N[C@@H](CC(C)(C)C)[C@](C#N)(c2ccc(Cl)cc2F)[C@H]1c1cccc(Cl)c1F [idasanutlin]
Outline: as §1

alisertib = compound: COc1cc(Nc2ncc3c(n2)-c2ccc(Cl)cc2C(c2c(F)cccc2OC)=NC3)ccc1C(=O)O [alisertib]
Outline: as §1

[2] = compound: COc1cc2nc(-c3cc(F)ccc3O)nc(N[C@@H]3CNC[C@H]3C(C)(C)O)c2cc1OC
Outline: as §1

gefitinib = compound: COc1cc2ncnc(Nc3ccc(F)c(Cl)c3)c2cc1OCCCN1CCOCC1 [gefitinib]
Outline: as §1

[3] = compound: COc1cccc2cc(-c3nc([C@H]4CC[C@H](C(=O)O)CC4)n4ncnc(N)c34)[nH]c12
Outline: as §1

lapatinib = compound: CS(=O)(=O)CCNCc1ccc(-c2ccc3ncnc(Nc4ccc(OCc5cccc(F)c5)c(Cl)c4)c3c2)o1 [lapatinib]
Outline: as §1

pictilisib = compound: CS(=O)(=O)N1CCN(Cc2cc3nc(-c4cccc5[nH]ncc45)nc(N4CCOCC4)c3s2)CC1 [pictilisib]
Outline: as §1

Measured: log2 fold change

PRPF38A (UniProt Q8NAV1)
inactive: [1] -0.113 | filanesib 0.046 | zotarolimus -0.014 | idasanutlin 0.035 | alisertib -0.033 | [2] 0.041 | gefitinib 0.009 | [3] 0.002 | lapatinib -0.035 | pictilisib 0.085

POLR3K (UniProt Q9Y2Y1)
Sequence of UniProt Q9Y2Y1 (Q9Y2Y1 whole entry, looked up): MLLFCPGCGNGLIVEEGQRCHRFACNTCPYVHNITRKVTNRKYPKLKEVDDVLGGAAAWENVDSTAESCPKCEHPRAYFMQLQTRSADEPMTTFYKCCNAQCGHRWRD
inactive: [1] -0.078 | filanesib -0.03 | zotarolimus -0.063 | idasanutlin 0.006 | alisertib -0.156 | [2] 0.01 | gefitinib -0.023 | [3] 0.044 | lapatinib 0.057 | pictilisib -0.04

POLR2I (UniProt P36954)
inactive: [1] -0.012 | filanesib 0.041 | zotarolimus -0.017 | idasanutlin 0.029 | alisertib 0.061 | [2] 0.076 | gefitinib -0.003 | [3] 0.062 | lapatinib -0.006 | pictilisib -0.041

PRMT3 (UniProt O60678)
inactive: [1] 0.026 | filanesib -0.099 | zotarolimus 0.008 | idasanutlin -0.017 | alisertib -0.005 | [2] 0.098 | gefitinib -0.122 | [3] -0.111 | lapatinib 0.013 | pictilisib 0.048

PHKA1 (UniProt P46020)
inactive: [1] 0.046 | filanesib 0.076 | zotarolimus -0.024 | alisertib -0.223 | [2] 0.265 | gefitinib -0.017 | [3] 0.034 | lapatinib -0.109 | pictilisib 0.049
active: idasanutlin -0.518

POGLUT1 (UniProt Q8NBL1)
Sequence of UniProt Q8NBL1 (Q8NBL1 whole entry, looked up): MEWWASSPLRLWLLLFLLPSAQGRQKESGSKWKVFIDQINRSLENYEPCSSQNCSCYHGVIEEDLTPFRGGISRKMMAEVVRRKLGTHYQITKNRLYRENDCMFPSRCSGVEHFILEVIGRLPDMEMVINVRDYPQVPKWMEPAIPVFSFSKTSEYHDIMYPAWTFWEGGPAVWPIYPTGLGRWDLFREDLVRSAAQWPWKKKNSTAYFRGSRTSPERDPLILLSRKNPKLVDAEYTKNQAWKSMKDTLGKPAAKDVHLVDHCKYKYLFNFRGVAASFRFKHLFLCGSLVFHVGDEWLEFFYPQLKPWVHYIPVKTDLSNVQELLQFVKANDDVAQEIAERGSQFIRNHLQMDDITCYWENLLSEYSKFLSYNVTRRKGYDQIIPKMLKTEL
inactive: [1] -0.086 | filanesib 0.076 | zotarolimus -0.004 | idasanutlin 0.114 | alisertib -0.051 | [2] 0.035 | gefitinib -0.046 | [3] -0.132 | lapatinib 0.036 | pictilisib -0.099

PISD (UniProt Q9UG56)
inactive: [1] -0.018 | filanesib -0.012 | zotarolimus 0.015 | idasanutlin -0.074 | alisertib -0.024 | [2] 0.148 | gefitinib 0.008 | [3] 0.012 | lapatinib -0.009 | pictilisib 0.036

PRKCE (UniProt Q02156)
inactive: [1] -0.024 | filanesib -0.082 | zotarolimus 0 | idasanutlin -0.085 | alisertib -0.078 | [2] 0.012 | gefitinib 0.029 | [3] -0.104 | lapatinib 0.025 | pictilisib 0.099

PPP2R5C isoform 5 (UniProt Q13362)
Sequence of UniProt Q13362 (Q13362 whole entry, looked up): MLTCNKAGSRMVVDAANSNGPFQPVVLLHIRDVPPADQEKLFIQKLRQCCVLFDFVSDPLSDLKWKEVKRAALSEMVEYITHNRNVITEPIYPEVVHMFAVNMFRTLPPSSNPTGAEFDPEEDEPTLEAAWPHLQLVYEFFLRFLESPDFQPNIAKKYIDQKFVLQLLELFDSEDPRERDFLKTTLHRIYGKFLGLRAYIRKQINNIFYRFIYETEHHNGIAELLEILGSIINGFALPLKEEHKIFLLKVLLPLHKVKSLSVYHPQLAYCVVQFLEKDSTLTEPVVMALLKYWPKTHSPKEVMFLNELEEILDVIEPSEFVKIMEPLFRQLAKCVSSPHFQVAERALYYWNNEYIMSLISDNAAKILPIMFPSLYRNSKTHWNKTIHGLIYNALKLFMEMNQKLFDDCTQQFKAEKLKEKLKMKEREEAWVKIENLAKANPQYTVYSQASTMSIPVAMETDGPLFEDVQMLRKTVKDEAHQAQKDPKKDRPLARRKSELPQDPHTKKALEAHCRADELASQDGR
inactive: [1] 0.022 | filanesib -0.126 | zotarolimus 0.031 | idasanutlin -0.137 | alisertib -0.11 | [2] 0.082 | gefitinib -0.018 | [3] -0.012 | lapatinib 0 | pictilisib 0.111

PSMA3 (UniProt P25788)
Sequence of UniProt P25788 (P25788 whole entry, looked up): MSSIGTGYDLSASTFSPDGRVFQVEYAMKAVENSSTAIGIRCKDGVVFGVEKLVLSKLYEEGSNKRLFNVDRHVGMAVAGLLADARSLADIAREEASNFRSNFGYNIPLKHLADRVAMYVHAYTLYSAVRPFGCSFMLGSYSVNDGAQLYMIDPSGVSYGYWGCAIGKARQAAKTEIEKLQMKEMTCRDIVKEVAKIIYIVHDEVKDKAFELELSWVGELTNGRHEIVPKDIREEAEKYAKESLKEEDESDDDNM
inactive: [1] 0.015 | filanesib 0.034 | zotarolimus 0.044 | idasanutlin 0.019 | alisertib -0.04 | [2] -0.079 | gefitinib -0.025 | [3] -0.003 | lapatinib 0.062 | pictilisib -0.053

PPP6R1 (UniProt Q9UPN7)
Sequence of UniProt Q9UPN7 (Q9UPN7 whole entry, looked up): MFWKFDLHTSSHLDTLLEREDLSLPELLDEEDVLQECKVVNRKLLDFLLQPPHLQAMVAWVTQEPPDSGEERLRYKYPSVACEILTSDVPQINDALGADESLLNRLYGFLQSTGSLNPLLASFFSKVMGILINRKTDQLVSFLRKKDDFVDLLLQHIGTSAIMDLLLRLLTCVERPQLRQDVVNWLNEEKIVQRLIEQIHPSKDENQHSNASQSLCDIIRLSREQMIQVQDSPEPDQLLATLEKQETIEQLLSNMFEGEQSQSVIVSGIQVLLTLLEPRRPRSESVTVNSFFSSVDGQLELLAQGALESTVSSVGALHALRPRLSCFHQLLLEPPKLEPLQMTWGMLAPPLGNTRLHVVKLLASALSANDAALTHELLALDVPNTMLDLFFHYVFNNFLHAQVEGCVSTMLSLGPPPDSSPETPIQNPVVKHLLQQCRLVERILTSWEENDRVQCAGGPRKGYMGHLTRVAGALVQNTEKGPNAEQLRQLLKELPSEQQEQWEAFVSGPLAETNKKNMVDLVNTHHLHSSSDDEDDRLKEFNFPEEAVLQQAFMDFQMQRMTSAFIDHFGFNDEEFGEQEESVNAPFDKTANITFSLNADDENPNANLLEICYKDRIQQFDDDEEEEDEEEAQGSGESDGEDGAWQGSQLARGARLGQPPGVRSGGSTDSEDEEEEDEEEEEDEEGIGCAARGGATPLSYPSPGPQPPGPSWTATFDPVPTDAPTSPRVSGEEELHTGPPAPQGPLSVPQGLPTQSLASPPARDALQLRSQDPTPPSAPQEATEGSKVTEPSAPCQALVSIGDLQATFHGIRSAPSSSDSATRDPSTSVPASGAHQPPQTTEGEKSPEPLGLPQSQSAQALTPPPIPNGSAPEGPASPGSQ
inactive: [1] -0.002 | filanesib -0.072 | zotarolimus -0.005 | idasanutlin -0.032 | alisertib -0.098 | [2] -0.055 | gefitinib 0.012 | [3] 0.014 | lapatinib 0.016 | pictilisib 0

PSMB6 (UniProt P28072)
inactive: [1] -0.055 | filanesib 0.075 | zotarolimus -0.018 | idasanutlin 0.044 | alisertib -0.062 | [2] -0.014 | gefitinib -0.027 | [3] 0.018 | lapatinib 0.035 | pictilisib -0.017

PJA2 (UniProt O43164)
inactive: [1] -0.022 | filanesib 0.004 | zotarolimus -0.071 | idasanutlin 0.11 | alisertib -0.008 | [2] 0.024 | gefitinib -0.016 | [3] 0.001 | lapatinib -0.001 | pictilisib -0.049

PEX13 (UniProt Q92968)
Sequence of UniProt Q92968 (Q92968 whole entry, looked up): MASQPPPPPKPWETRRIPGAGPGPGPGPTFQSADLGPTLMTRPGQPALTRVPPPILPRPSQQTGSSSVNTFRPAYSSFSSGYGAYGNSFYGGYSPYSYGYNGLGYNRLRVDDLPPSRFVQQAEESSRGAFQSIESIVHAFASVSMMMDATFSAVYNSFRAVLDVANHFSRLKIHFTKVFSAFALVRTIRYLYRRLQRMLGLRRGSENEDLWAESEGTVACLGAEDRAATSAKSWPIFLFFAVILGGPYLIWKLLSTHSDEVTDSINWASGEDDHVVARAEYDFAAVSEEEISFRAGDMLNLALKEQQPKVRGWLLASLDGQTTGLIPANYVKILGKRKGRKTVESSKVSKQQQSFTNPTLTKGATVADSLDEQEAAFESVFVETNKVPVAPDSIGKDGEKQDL
active: [2] -0.318
inactive: [1] 0.028 | filanesib -0.072 | zotarolimus -0.129 | idasanutlin -0.019 | alisertib -0.037 | gefitinib -0.045 | [3] 0.115 | lapatinib -0.013 | pictilisib 0.009

PPP2R5E (UniProt Q16537)
Sequence of UniProt Q16537 (Q16537 whole entry, looked up): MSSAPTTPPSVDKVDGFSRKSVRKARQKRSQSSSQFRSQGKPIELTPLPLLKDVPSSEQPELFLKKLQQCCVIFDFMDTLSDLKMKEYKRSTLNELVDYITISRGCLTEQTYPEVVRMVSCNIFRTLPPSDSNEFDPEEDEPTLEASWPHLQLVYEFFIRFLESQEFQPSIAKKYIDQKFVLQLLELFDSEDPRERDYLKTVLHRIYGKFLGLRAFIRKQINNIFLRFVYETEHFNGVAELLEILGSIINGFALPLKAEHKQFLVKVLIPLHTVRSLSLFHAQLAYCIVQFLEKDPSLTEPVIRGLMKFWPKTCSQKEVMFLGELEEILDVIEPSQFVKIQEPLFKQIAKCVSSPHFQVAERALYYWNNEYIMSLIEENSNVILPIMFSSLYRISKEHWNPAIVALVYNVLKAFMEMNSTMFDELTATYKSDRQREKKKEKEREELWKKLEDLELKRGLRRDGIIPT
inactive: [1] -0.044 | filanesib -0.056 | zotarolimus -0.009 | idasanutlin -0.191 | alisertib -0.024 | [2] 0.205 | gefitinib 0.002 | [3] 0.033 | lapatinib -0.024 | pictilisib -0.118

PTRH2 (UniProt Q9Y3E5)
Sequence of UniProt Q9Y3E5 (Q9Y3E5 whole entry, looked up): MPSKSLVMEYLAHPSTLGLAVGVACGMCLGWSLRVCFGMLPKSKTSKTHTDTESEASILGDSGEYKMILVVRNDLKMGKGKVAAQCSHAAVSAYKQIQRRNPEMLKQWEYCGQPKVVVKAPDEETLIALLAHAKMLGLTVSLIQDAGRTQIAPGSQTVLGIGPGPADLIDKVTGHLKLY
active: [1] 0.403
inactive: filanesib -0.033 | zotarolimus 0.01 | idasanutlin -0.076 | alisertib -0.009 | [2] 0.07 | gefitinib 0.015 | [3] 0.001 | lapatinib 0.012 | pictilisib -0.005

PCBP2 isoform 3 (UniProt Q15366)
Sequence of UniProt Q15366 (Q15366 whole entry, looked up): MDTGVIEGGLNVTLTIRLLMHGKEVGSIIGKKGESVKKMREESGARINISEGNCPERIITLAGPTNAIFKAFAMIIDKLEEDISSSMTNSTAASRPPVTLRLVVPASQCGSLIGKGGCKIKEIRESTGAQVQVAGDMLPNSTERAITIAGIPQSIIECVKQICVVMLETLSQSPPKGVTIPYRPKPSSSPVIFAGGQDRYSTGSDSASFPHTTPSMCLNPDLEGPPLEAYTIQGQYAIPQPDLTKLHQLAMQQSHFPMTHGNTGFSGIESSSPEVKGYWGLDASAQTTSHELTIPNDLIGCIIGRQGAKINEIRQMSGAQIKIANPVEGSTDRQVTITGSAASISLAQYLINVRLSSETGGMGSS
inactive: [1] 0.138 | filanesib -0.031 | zotarolimus 0.048 | idasanutlin -0.064 | alisertib 0.012 | [2] -0.092 | gefitinib 0.011 | [3] 0.002 | lapatinib 0.003 | pictilisib -0.013

PTDSS1 (UniProt P48651)
inactive: [1] -0.015 | filanesib 0.075 | zotarolimus 0.053 | idasanutlin 0.124 | alisertib -0.098 | [2] -0.071 | gefitinib 0.041 | [3] -0.012 | lapatinib 0.04 | pictilisib -0.098

PPP1R35 (UniProt Q8TAP8)
inactive: [1] 0.003 | filanesib 0.026 | zotarolimus -0.004 | idasanutlin 0.196 | alisertib -0.003 | [2] -0.125 | gefitinib 0.027 | [3] 0.083 | lapatinib 0.011 | pictilisib -0.068

PLCB3 (UniProt Q01970)
inactive: [1] -0.004 | filanesib -0.118 | zotarolimus 0.007 | idasanutlin -0.044 | alisertib -0.05 | [2] -0.008 | gefitinib -0.003 | [3] 0.013 | lapatinib -0.028 | pictilisib 0.055

POLR2G (UniProt P62487)
inactive: [1] 0.039 | filanesib -0.014 | zotarolimus -0.046 | idasanutlin -0.006 | alisertib -0.054 | [2] 0.127 | gefitinib 0.001 | [3] 0.106 | lapatinib -0.022 | pictilisib 0.109

PFAS (UniProt O15067)
inactive: [1] 0.149 | filanesib -0.045 | zotarolimus 0.069 | idasanutlin 0.085 | alisertib 0.029 | [2] 0.26 | gefitinib -0.005 | [3] 0.013 | lapatinib -0.063
active: pictilisib -0.449

PTGFRN (UniProt Q9P2B2)
inactive: [1] 0.006 | filanesib 0.129 | zotarolimus -0.021 | idasanutlin 0.073 | alisertib 0.01 | [2] 0.139 | gefitinib 0.025 | [3] 0.124 | lapatinib 0.036 | pictilisib 0.122

PPIL1 (UniProt Q9Y3C6)
Sequence of UniProt Q9Y3C6 (Q9Y3C6 whole entry, looked up): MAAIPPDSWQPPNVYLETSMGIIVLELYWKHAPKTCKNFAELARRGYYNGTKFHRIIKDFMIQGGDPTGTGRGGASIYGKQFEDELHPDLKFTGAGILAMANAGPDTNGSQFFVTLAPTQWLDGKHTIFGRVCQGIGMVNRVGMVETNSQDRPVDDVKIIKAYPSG
inactive: [1] -0.079 | filanesib 0.05 | zotarolimus -0.008 | idasanutlin -0.015 | alisertib -0.078 | [2] 0.12 | gefitinib -0.023 | [3] -0.017 | lapatinib -0.051 | pictilisib -0.028

PGGT1B (UniProt P53609)
inactive: [1] -0.112 | filanesib 0.047 | zotarolimus -0.006 | idasanutlin -0.025 | alisertib -0.03 | [2] -0.031 | gefitinib -0.013 | [3] 0.058 | lapatinib -0.019 | pictilisib 0.037

PSMD5 (UniProt Q16401)
Sequence of UniProt Q16401 (Q16401 whole entry, looked up): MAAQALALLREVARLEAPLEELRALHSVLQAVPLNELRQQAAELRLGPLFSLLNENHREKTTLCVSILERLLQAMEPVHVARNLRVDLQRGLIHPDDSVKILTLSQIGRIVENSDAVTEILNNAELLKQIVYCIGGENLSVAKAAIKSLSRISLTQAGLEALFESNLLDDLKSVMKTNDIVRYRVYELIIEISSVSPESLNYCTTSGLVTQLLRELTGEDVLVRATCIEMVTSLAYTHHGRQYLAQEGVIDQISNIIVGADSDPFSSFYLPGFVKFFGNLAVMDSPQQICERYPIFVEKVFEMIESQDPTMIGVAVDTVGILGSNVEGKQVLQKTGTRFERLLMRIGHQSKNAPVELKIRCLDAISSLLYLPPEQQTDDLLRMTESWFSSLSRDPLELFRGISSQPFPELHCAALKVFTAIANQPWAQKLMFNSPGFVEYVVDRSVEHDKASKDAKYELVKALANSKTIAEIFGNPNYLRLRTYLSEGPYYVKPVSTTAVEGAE
inactive: [1] 0.024 | filanesib -0.046 | zotarolimus 0.013 | idasanutlin -0.055 | alisertib -0.055 | [2] -0.017 | gefitinib -0.013 | [3] 0 | lapatinib 0.017 | pictilisib -0.017

POLR3B (UniProt Q9NW08)
inactive: [1] 0.026 | filanesib 0.065 | zotarolimus 0.075 | idasanutlin 0.008 | alisertib -0.086 | [2] 0.08 | gefitinib 0.105 | [3] -0.135 | lapatinib 0.008 | pictilisib -0.019

PPT2 isoform 3 (UniProt Q9UMR5)
Sequence of UniProt Q9UMR5 (Q9UMR5 whole entry, looked up): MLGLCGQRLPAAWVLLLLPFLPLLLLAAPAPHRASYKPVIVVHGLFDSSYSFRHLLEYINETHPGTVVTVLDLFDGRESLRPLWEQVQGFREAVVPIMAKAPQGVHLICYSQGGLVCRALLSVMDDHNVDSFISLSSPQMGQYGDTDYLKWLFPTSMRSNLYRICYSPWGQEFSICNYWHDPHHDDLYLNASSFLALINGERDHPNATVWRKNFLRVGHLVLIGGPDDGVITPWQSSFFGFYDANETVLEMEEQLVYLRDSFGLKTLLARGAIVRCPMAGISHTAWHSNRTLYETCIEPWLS
inactive: [1] 0.052 | filanesib 0.008 | zotarolimus -0.019 | idasanutlin -0.082 | alisertib -0.114 | [2] -0.029 | gefitinib -0.004 | [3] 0.093 | lapatinib 0.035 | pictilisib 0.024

PEF1 (UniProt Q9UBV8)
Sequence of UniProt Q9UBV8 (Q9UBV8 whole entry, looked up): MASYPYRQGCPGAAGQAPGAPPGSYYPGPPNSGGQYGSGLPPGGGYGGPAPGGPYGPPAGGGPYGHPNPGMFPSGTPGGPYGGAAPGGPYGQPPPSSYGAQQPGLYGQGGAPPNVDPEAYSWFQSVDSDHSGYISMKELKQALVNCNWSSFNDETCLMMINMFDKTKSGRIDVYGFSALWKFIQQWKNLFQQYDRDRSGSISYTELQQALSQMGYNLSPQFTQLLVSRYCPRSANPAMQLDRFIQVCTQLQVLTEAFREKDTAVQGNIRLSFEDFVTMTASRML
inactive: [1] -0.009 | filanesib -0.038 | zotarolimus 0.041 | idasanutlin -0.009 | alisertib -0.008 | [2] -0.089 | gefitinib -0.011 | [3] 0.058 | lapatinib 0.032 | pictilisib -0.076
